Values without a mark were called inactive.
Tests used:
Details in all cases: 60 µM; 5 days; temperature: 20 °C
Meloidogyne hapla J2 = assay: proportion of mobile M. hapla J2 relative to DMSO control (fraction of DMSO control); higher = more viable, less nematicidal, active = 0.7 or less
Procedure, shortened: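 About 25 M. hapla J2 were placed in each well of a 96-well plate in distilled water, and compound was pinned in to a final 60 µM with 0.6% v/v DMSO. The sealed plates were shaken at 200 rpm at 20 °C for 5 days, after which 2 µL of 1 M NaOH went into each well. Mobility was then scored under the microscope and divided by the mean value from DMSO-only wells on the same plate. Each plate held eight such DMSO wells, and two biological replicates were averaged.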

[1] = test system: Caenorhabditis elegans dauer (daf-2(e1370)); assay: proportion of mobile C. elegans dauer larvae relative to DMSO control (fraction of DMSO control); higher = more viable, less nematicidal, active = 0.63 or less; extreme values may be limits of the assay
Procedure, shortened: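 Compound was added by pinning to 60 µM final, giving 0.6% v/v DMSO, in 96-well plates containing about 20 C. elegans dauers per well in liquid NGM. These dauers came from synchronized larvae held on MYOB plates with E. coli OP50 for 48 h at 25 °C. Plates were sealed and shaken at 200 rpm at 20 °C for 5 days. Under a dissection microscope, the proportion of mobile worms was scored relative to DMSO wells, and two biological replicates were averaged.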

Ditylenchus dipsaci = assay: proportion of mobile D. dipsaci (mixed stage) relative to DMSO control (fraction of DMSO control); higher = more viable, less nematicidal, active = 0.86 or less; extreme values may be limits of the assay
Procedure, shortened: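 Ditylenchus dipsaci nematodes were cultured on pea plants in Gamborg B-5 agar, then extracted into water through a filter funnel, and roughly 20 worms in distilled water were placed in each well of a 96-well plate. Compound was pinned in to a final concentration of 60 µM (0.6% v/v DMSO), and the sealed plates were shaken at 200 rpm for 5 days at 20 °C. Mobile worms were counted under the microscope after 2 µL of 1 M NaOH was added. Mobility is given relative to DMSO controls as the mean of two biological replicates.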

SMILES	proportion of mobile M. hapla J2 (Meloidogyne hapla J2)	proportion of mobile C. elegans dauer larvae [1]	proportion of mobile D. dipsaci (Ditylenchus dipsaci)
COc1ccc(C(=O)Nc2ccc(-c3nnc(SCc4ccccc4)o3)cc2)cc1	1.07	1	1
N#Cc1ccc(CSc2nnc(-c3ccccc3)o2)cc1	0.798	1	1
Brc1ccc(-c2nnc(-c3cccs3)o2)o1	1.07	0.75	0.362 (active)
COc1ccccc1NC(=O)c1ccccc1-c1nc(-c2ccccc2F)no1	1.02	1	1
CCOc1cc(-c2nc(-c3cccnc3)no2)cc(OCC)c1OCC	1.05	1	1
Brc1ccc(-c2nc(-c3ccncc3)no2)cc1	0.953	0.767	1
O=C(CSc1nnc(-c2cccnc2)o1)c1ccc2ccccc2c1	0.74	1	1
CCCCSc1nnc(-c2ccc(Br)cc2)o1	1	0.5 (active)	0.842 (active)
COc1ccc(-c2nc(C3CCCCC3)no2)cc1	0.896	1	1
Clc1ccc(OCc2nc(-c3ccncc3)no2)cc1	0.749	0.645	1
COc1ccc(-c2noc(C3CCCCC3)n2)cc1	0.927	0.779	1
Brc1cccc(-c2nc(-c3ccncc3)no2)c1	0.991	1	1
Cc1ccc(NC(=O)CSc2nnc(-c3ccccc3)o2)c(C)c1	0.951	1	1

Source: the supplement of paper PMC11219838
